For 15 compounds, max response and Potency results are on record in PubChem BioAssay (NCATS).

Results filed as inconclusive are left out. A number with no mark means an inactive call. Calls of active or inactive are those of the source. Calls follow the shape of the dose curve; as a rule, active = well fitted inhibition curve with a large enough effect; inconclusive = small, poorly fitted or top-dose-only effect; inactive = flat fitted curve, though single readings scatter.
% is scaled to controls: 0 for no effect and ±100 for the full control effect; potency is read from the fitted curve at half-maximal effect.

The experiment has as its system KB-3-1. Kind of experiment: Cytotoxic Profiling of Annotated Libraries Using Quantitative High-Throughput Screening (AID 1296008). Also: nearly all actives have a fitted effect of over 60% in size. The conditions noted are these: Five cell lines viability, CellTiter-Glo ATP luminescence, 48-72 h; max response: active compounds read low. The gist of the method:
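Cells exposed to compounds for 48 or 72 hr at 37 degrees Celsius. Viability read as ATP-coupled luminescence with CellTiter-Glo after 10 min at room temperature.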
(In general: In ATP-based viability assays light output follows the ATP content of the culture.)
As to `C=CCN1CCCC1CNC(=O)c1cc(S(N)(=O)=O)cc(OC)c1OC` (stereo not given), the max response was 5.61%. On the same count and under the same terms, the figure for `CC(=O)N[C@@H]([C@@H](O)[C@H](O)[C@H](O)CO)[C@@H](O)CC(=O)C(=O)O` is 10.5%. On the same count and under the same terms, the figure for `CC(=O)Oc1cccc(C(=O)O)c1OC(C)=O` is -11.2%.

On to `COc1ccc2cc([C@H](C)CO)ccc2c1`, for which the max response was 0.171%.

In the case of `CC(C)CCC[C@@H](C)[C@H]1CC(=O)C2=C3CC[C@H]4C[C@@H](O)CC[C@]4(C)[C@H]3CC[C@@]21C`, the max response was -6.65%. Regarding `CC(C)CCC[C@@H](C)[C@H]1CC[C@H]2[C@@H]3CC=C4C[C@@H](O)CC[C@]4(C)[C@H]3CC[C@]12C`, the max response is -10.6%. The same measure, in the same setting: then `FC(F)(F)COCC(F)(F)F`, with -9.66%; and `C=N[C@@H](C(=O)N[C@@H]1C(=O)N2[C@@H]1SC(C)(C)[C@@H]2C(=O)O)c1ccccc1`, with 0.762%. On the same count and under the same terms, the figure for `OCCCNc1ccccc1` is 2.06%. In the case of `CN=C1C=CC(=C(c2ccc(N(C)C)cc2)c2ccc(N(C)C)cc2)C=C1`, the Potency is 7.31 µM (active). Turning to `O=C(OC[C@H]1O[C@](O)(COC(=O)c2cccnc2)[C@@H](OC(=O)c2cccnc2)[C@@H]1OC(=O)c1cccnc1)c1cccnc1`, the max response is -13.5%. On to `Cc1ccc(S(=O)(=O)O)cc1C`, for which the max response is 7.06%. Same read-out and setting: the figure for `OCC(O)CO` is 0.712%; for `O=C(Nc1ccc(O)cc1)c1ccccc1O` it is 4.06%.

As for `CC(O)[C@H]1CC[C@H]2[C@@H]3CC[C@@H]4C[C@@H](O)CC[C@]4(C)[C@H]3CC[C@]12C` (stereo not given in full), the max response is -16.3%.
